# Results published in PubChem BioAssay AID651800 (The Scripps Research Institute Molecular Screening Center, 2012).
# The whole screen tested about 360,000 compounds, of which about 1,300 (0.36%) were called active. The full list was thinned out, with actives kept by preference. A number with no mark means an inactive call. Rule as the data show it: active = inhibition above about 19%; inactive = the rest.
# System: T-cell receptor (TCR)
# Experiment: small molecules blocking TCR binding to CD3 – biochemical, fluorescence, TAMRA-labeled TCR probe, primary screen (AID 651800);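 also: recombinant mutant TCR 2C K166C tagged with TAMRA read by polarization; 0% = receptor in buffer alone and 100% = receptor with positive control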
# Settings: at 9.4 µM, active compounds read high
row,SMILES,inhibition
1,CN1C(=O)CN2CCc3ccccc3C2c2cc(Cl)ccc21 (centres undefined),-2.81%
2,CCOC(=O)/C=C/c1ccccc1O,0.35%
3,COc1ccc(Cc2nnc(SCC(=O)c3cccc([N+](=O)[O-])c3)n2C)cc1,3.33%
4,CC(=O)NCc1ccc(S(=O)(=O)NC2CCN(Cc3ccccc3)CC2)cc1,0.98%
5,O=C(O)Cn1cnc2c(NCc3ccccc3)ncnc21,-4.94%
6,C=CC1=C(C(=O)O)N2C(=O)[C@@H](NC(=O)/C(=N/OCC(=O)O)c3csc(N)n3)[C@H]2SC1,25.6% (active)
7,COCCNC(=O)COc1ccc(N(C)S(=O)(=O)c2ccc3ccccc3c2)cc1,-0.41%
8,Cc1ccc(C(=O)NNC(=O)c2ccncc2)cc1S(=O)(=O)N1CCCCC1,-4.33%
9,CCCCCCCCN1C(=O)[C@@H](CC(=O)NCc2ccc(C)o2)C[C@@]2(C(=O)OC)C1=C[C@H](C(C)(C)C)O[C@@H]2C,1.15%
10,CC(C)C[C@H](NC(=O)CC1CCCC1)C(=O)N1CCC[C@H]1C(=O)NCc1ccccc1,-0.62%
11,O=c1c2ccccc2c(-c2ccccc2)nn1-c1ccccn1,26.3% (active)
12,Cc1ccc(C)c(CN2CCC(CNC(=O)C3CCCN(c4ncnc5c4nc4n5CCCCC4)C3)CC2)c1 (centres undefined),-2.34%
13,Cc1scc(C(=O)NNC(=S)NCc2ccccc2)c1C,3.75%
14,COc1ccc(N2CCN(C(=O)COc3ccc4c(C)cc(=O)oc4c3)CC2)cc1,4.22%
15,CC(Sc1nnc2c(n1)C1CCC2(C)C1(C)C)C(=O)Nc1ccccc1 (centres undefined),1.84%
16,COC(=O)N1Cc2ccnnc2CC1c1ccccc1Br (centres undefined),12%
17,C[C@@H]1ON(C)[C@H]2C[C@H]3c4cc(N5CCOCC5)ccc4CCN3C[C@@H]12,7.02%

row,SMILES,inhibition
1,OC(CCl)CCl,2.99%
2,Cc1c(CCC(=O)O)c(=O)oc2c(C)c(OCc3ccccc3Cl)ccc12,-7.63%
3,COC(=O)[C@]1(Cc2ccccc2)NC=C(C(=O)c2ccccc2)[C@@H]1c1cccc(OC)c1,-0.52%
4,O=C1[C@@H](c2ccccc2)[C@@H](c2ccccc2)N1c1ccccc1,4.73%
5,CN[C@H]1C[C@H]2c3[nH]c4c(-c5ccccc5)cccc4c3CCN2C(=O)[C@H]1[C@H](C)O,2.21%
6,CN(C)C(=O)c1cccn(Cc2cccc(C(F)(F)F)c2)c1=O,4.33%
7,CCN(CC)c1ccc2cc(C(N)=O)/c(=N\NC(=O)c3ccncc3)oc2c1,30.5% (active)
8,Cc1cc2ccccc2n1CCNC(=O)COc1ccc2ccccc2c1,60.3% (active)
9,O=C(Nn1c(SCc2ccc([N+](=O)[O-])cc2)nc2ccccc2c1=O)c1ccc(F)cc1,4.61%
10,O=[N+]([O-])c1cc(Cl)cc(/C=N/NC(=S)Nc2cc(S(=O)(=O)N3CCOCC3)ccc2Cl)c1O,41.3% (active)
11,Cc1ccc(C(=O)NCC(=O)O)cc1S(=O)(=O)N1CCCCC1,21.8% (active)
12,COC(=O)C1=C(C)N(Cc2cccc(C(F)(F)F)c2)C(=NCc2ccccc2)NC1c1ccccc1C(F)(F)F (centres undefined),2.13%
13,CC(=O)N1C[C@@H](CO)[C@@H](N(C)C(=O)C(C)(C)C)C[C@H]1c1ccccc1Br,-0.47%
14,CCOc1ccc(-n2c(SCC(=O)Nc3cc(C(=O)O)ccc3Cl)nc3ccccc3c2=O)cc1,-2.21%
15,COc1ccc(NS(=O)(=O)c2cc(NC(=O)C3CCCCC3)ccc2N2CCOCC2)cc1,0.76%
16,CSc1ccc(Oc2cccc3c2S(=O)(=O)N([C@H](C)c2ccccc2)C[C@@H](COCc2ccccc2)O3)cc1C,11.5%
17,COc1ccccc1C(=O)NCC(=O)OCC(=O)NNC(=O)c1ccc(Br)cc1,7.36%
